“And” between values parts separate entries of the source, which are not always exact repeats. Equal values may be shown once. Records with an inconclusive call do not appear. Some structures have more than one record in an assay (separate samples or runs), and their calls can disagree. The source made the active and inactive calls. Unless noted, the call rests on the fitted dose curve; in most records, active means well fitted curve in the direction sought with a large enough effect in the repeat runs; inconclusive means weak or mixed curves; inactive means no such curve, though single readings can be large; an effect the other way counts as inactive or inconclusive.

Experimental findings from PubChem BioAssay (Tox21) are described below.

Experiment [1] is described as follows: qHTS assay to identify small molecule antagonists of the progesterone receptor (PR) signaling pathway - cell viability counter screen (AID 1346798). Further: series mostly up to about 92 µM; nearly all actives have a fitted effect of over 50% in size. In a few lines:
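CellTiter-Glo luminescence; PR-UAS-bla HEK293T, 3,000 cells/well; compound + R5020, 16 hr, 37C/5% CO2; 30 min RT before read.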

The nature of experiment [2]: qHTS assay to identify small molecule agonists of the progesterone receptor (PR) signaling pathway - cell viability counter screen (AID 1346799; calls by dose curve; further: nearly all actives have a fitted effect of over 45% in size; further: potency means the concentration at half of the fitted maximal effect). In a few lines: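 In parallel with the beta-lactamase readout, cytotoxicity toward PR-UAS-bla HEK293T cells was measured by CellTiter-Glo luminescence following 16 hr compound incubation in 2% charcoal-stripped FBS medium.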

The nature of experiment [3]: qHTS assay to identify small molecule agonists of the TGF-beta/Smad signaling pathway - cell viability counter screen (AID 1346829). Further: top concentration of the series differs between compounds; nearly all actives have a fitted effect of over 45% in size. In a few lines:
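Same-well cytotoxicity: CellTiter-Glo added after the 2 hr room-temperature beta-lactamase substrate step, luminescence measured 30 min later; cells had 5 hr of compound at 37 C.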

Experiment [4] can be described thus: qHTS assay to identify small molecule agonists of the TGF-beta/Smad signaling pathway (AID 1346859; active means well fitted activation curve with a large enough effect in the signal ratio in the repeat runs, not every such curve was filed as active; the % refers to the signal ratio; further: potency means the concentration at half of the fitted maximal effect; on activation: series mostly up to about 77 µM). In short, it runs like this: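 After overnight seeding, SBE-bla HEK 293T cells are dosed with compounds in DMSO and kept 5 hr at 37 C, 5% CO2. LiveBLAzer-type FRET substrate is then applied for 2 hr at room temperature.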
Experiment [5] in a line: Human pregnane X receptor (PXR) small molecule agonists, qHTS cell viability counter screen (AID 1346977). Further: nearly all actives have a fitted effect of over 50% in size. Further: potency means the concentration at half of the fitted maximal effect. In short, it runs like this:
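Viability counter screen: CellTiter-Fluor signal in PXR-Luc HepG2 cells, 24hr compound exposure, 37C, 5% CO2.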

The nature of experiment [6]: Caspase-3/7 induction in HepG2 cells by small molecules, qHTS assay (AID 1346978). Further: nearly all actives have a fitted effect of over 15% in size. In a few lines: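 Wild-type HepG2 cells, 2,000/well, settled 5 hr at 37 C and 5% CO2, then compound-treated for 17 hr; caspase-3/7 activity read by luminescent Caspase-Glo 3/7 after 30 min at room temperature.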
A short description of experiment [7]: Caspase-3/7 induction in CHO-K1 cells by small molecules, qHTS cell viability counter screen (AID 1346979). Further: nearly all actives have a fitted effect of over 35% in size. Further: potency means the concentration at half of the fitted maximal effect. In a few lines: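 Viability readout by fluorescence (CellTiter-Fluor) on wild-type CHO-K1 cells exposed for 16hr at 37C and 5% CO2 to compounds delivered in DMSO; reagent incubated 1hr before reading.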
For experiment [8], the target named is Thyrotropin-releasing hormone receptor (Homo sapiens) (UniProt P34981). Put plainly: qHTS assay to identify small molecule antagonists of the thyrotropin-releasing hormone receptor (TRHR) signaling pathway (AID 1346877; active means well fitted inhibition curve with a large enough effect in the repeat runs, not every such curve was filed as active; further: series mostly up to about 51 µM). In short, it runs like this:
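Screening used HEK293 cells engineered with TRHR, with a brief 5 min room-temperature compound exposure preceding addition of TRH to 1 nM. The read-out was kinetic calcium-dye fluorescence, concentration-response from 15 doses in triplicate.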

For experiment [9] the target is unchanged. Nature of the experiment: qHTS assay to identify small molecule agonists of the thyrotropin-releasing hormone receptor (TRHR) signaling pathway (AID 1346891; calls by dose curve; further: potency means the concentration at half of the fitted maximal effect;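 on activation: HEK293 cells expressing TRHR with calcium dye readout; series mostly up to about 58 µM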). In short, it runs like this:
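Compounds were tested as agonists at 15 concentrations, in triplicate, on TRHR-Hek293 cells; calcium-sensitive dye fluorescence was recorded for 3 min following addition.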

Experiment [10] can be described thus: qHTS assay to identify small molecule antagonists of the TGF-beta/Smad signaling pathway - cell viability counter screen (AID 1346824). Further: nearly all actives have a fitted effect of over 50% in size. In short, it runs like this:
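SBE-bla HEK 293T cells, incubated overnight, then compound plus 0.25 ng/mL TGF-beta1 (stock added) for 5 hr at 37 C. Viability was read in the same wells by CellTiter-Glo luminescence after 30 min at room temperature.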

Chain of Thyrotropin-releasing hormone receptor (Homo sapiens) (P34981 whole entry, looked up): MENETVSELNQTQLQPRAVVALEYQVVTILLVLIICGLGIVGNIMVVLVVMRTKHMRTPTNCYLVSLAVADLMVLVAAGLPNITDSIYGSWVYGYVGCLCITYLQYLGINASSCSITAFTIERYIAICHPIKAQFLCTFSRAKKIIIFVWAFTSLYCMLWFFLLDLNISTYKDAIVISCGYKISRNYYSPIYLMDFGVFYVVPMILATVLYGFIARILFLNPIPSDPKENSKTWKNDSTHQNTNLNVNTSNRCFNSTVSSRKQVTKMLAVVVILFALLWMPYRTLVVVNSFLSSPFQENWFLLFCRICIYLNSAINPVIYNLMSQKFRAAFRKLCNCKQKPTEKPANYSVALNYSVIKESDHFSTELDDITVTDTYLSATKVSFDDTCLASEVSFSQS

Turning to `Cc1cc(-c2cc(C)c(N)c(C)c2)cc(C)c1N`, the Potency entry in experiment [1], in experiment [2], in experiment [4], in experiment [5] and in experiment [7] was “inactive” throughout. The compound was classed as inactive in experiment [3] and in experiment [6].

`Cc1cccc([N+](=O)[O-])c1`: the Potency result in [1], in experiment [2], in [4], in [9], in experiment [5] and in experiment [7] was “inactive” in each case. The result in [3], in experiment [8] and in experiment [6] was inactive.

Turning to `CCC[N+](=O)[O-]`, the Potency in experiment [2] is 19 µM (active) and inactive. In addition, the Potency entry in experiment [10], in experiment [4], in [5] and in experiment [7] was “inactive” in each case. Moreover, in [3], the compound was called inactive.

On to `O=C1CCCN1`, for which the Potency entry in experiment [1], in experiment [2], in experiment [5] and in [7] was “inactive” throughout. For the same compound, the compound was called inactive in experiment [3] and in experiment [6]. Also, in [4], the Potency is 55.5 µM (active) and inactive.

For `CN(C)N=O`, the Potency entry in [1], in [2], in experiment [4], in experiment [9], in experiment [5] and in experiment [7] was “inactive” in each case. Moreover, the outcome in experiment [3], in [8] and in experiment [6] was inactive.

Regarding `CON(C)C(=O)Nc1ccc(Cl)c(Cl)c1`, the Potency entry in [1], in experiment [10], in [4], in experiment [9] and in experiment [5] was “inactive” in each case. Moreover, the outcome in experiment [3], in experiment [8] and in experiment [6] was inactive.

In the case of `CCCC1COC(Cn2cncn2)(c2ccc(Cl)cc2Cl)O1` (stereo not drawn), the outcome in experiment [3], in experiment [8] and in experiment [6] was inactive. Besides, the Potency result in experiment [4] and in experiment [9] was “inactive” each time. Also, the Potency in experiment [7] was 62.3 µM (active) and 68.6 µM (active).

As to `O=C(O)c1ccccn1`, the Potency result in experiment [1], in [2], in experiment [4], in experiment [5] and in experiment [7] was “inactive” throughout. Besides, the compound was called inactive in experiment [3].

With `O=[N+]([O-])c1ccc([As](=O)(O)O)cc1`, the Potency entry in [1], in experiment [2], in [4], in experiment [9], in experiment [5] and in experiment [7] was “inactive” in each case. Besides, the compound was classed as inactive in experiment [3], in experiment [8] and in experiment [6].

Consider `C1CN2CCN1CC2`, for which the Potency result in experiment [1], in [2], in experiment [4], in [5] and in experiment [7] was “inactive” each time. The outcome in experiment [3] and in experiment [8] was inactive. The Potency entry in experiment [9] was “inactive and 34.7 µM (active)”.

On to `CCC(C)(CC)c1cc(NC(=O)c2c(OC)cccc2OC)on1`, for which the Potency result in experiment [2], in experiment [10], in [4], in experiment [9] and in [5] was “inactive” in each case. The outcome in experiment [3] and in [8] was inactive.

With `CCOP(=S)(OCC)SCCSCC`, the Potency entry in experiment [1], in [2], in [4], in experiment [9], in [5] and in [7] was “inactive” in each case. Besides, the compound was called inactive in [3] and in experiment [8].

For the compound `O=c1[nH]c2ccccc2c(=O)o1`, the Potency result in experiment [1], in experiment [2], in experiment [4], in [9], in experiment [5] and in experiment [7] was “inactive” throughout. In addition, the outcome in experiment [3], in [8] and in experiment [6] was inactive.

As for `CC(Br)C(=O)O` (stereo not drawn), the Potency result in experiment [1], in [2], in experiment [4], in experiment [9], in [5] and in experiment [7] was “inactive” each time. The compound was classed as inactive in [3] and in experiment [8].

As to `CCCCOC(=O)c1ccccc1C(=O)OCCCC`, the Potency result in experiment [1], in experiment [2], in experiment [4], in experiment [5] and in experiment [7] was “inactive” each time. Also, the call in experiment [3] was inactive.

As to `CCCCN(CCCC)SN(C)C(=O)Oc1cccc2c1OC(C)(C)C2`, the Potency result in [1], in experiment [2], in [4] and in experiment [5] was “inactive” in each case. The compound was called inactive in experiment [3] and in [6]. Moreover, the Potency in experiment [7] was 69.7 µM (active).

On to `CCCCN(CC)C(=O)SCCC`, for which the Potency result in experiment [1], in [2], in experiment [4], in [9], in [5] and in experiment [7] was “inactive” in each case. Besides, the compound was called inactive in [3] and in [8].

Take `CC(C)(C)C(O)(CCc1ccc(Cl)cc1)Cn1cncn1` (stereo not drawn): the Potency result in [10], in experiment [4], in experiment [9] and in experiment [5] was “inactive” each time. In addition, the outcome in [3], in experiment [8] and in experiment [6] was inactive.

On to `CCNc1nc(NC(C)(C)C)nc(SC)n1`, for which the Potency result in experiment [2], in [10], in experiment [4], in [9], in experiment [5] and in experiment [7] was “inactive” throughout. In addition, the outcome in experiment [3], in experiment [8] and in [6] was inactive.

Turning to `CC(C)N1C(=O)c2ccccc2NS1(=O)=O`, the Potency entry in experiment [1], in experiment [2], in [4], in [5] and in experiment [7] was “inactive” in each case. For the same compound, the call in [3] and in experiment [6] was inactive.

Consider `O=C(NC(=O)c1c(F)cccc1F)Nc1cc(Cl)c(OC(F)(F)C(F)C(F)(F)F)cc1Cl` (stereo not drawn), for which the Potency entry in experiment [1], in [10], in [4], in experiment [9], in experiment [5] and in [7] was “inactive” throughout. Also, the compound was classed as inactive in experiment [3], in [8] and in experiment [6].

For `Clc1ccc(Cl)cc1`, the Potency result in [1], in experiment [2], in [4] and in [9] was “inactive” throughout. Also, the result in experiment [3], in experiment [8] and in experiment [6] was inactive. Moreover, the Potency in experiment [5] was 2.17 µM (active) and inactive; in experiment [7], 2.17 µM (active).

Turning to `CN1C(=O)CN=C(c2ccccc2)c2cc(Cl)ccc21`, the Potency result in experiment [1], in [4], in experiment [9], in [5] and in experiment [7] was “inactive” throughout. Further, in experiment [2], the Potency is 27.7 µM (active) and inactive. Further, the call in experiment [3] and in experiment [8] was inactive.

For `CCCCCCCCCCCC#N`, the Potency result in experiment [1], in experiment [2], in [4], in [5] and in experiment [7] was “inactive” each time. In [3], the outcome was inactive.

Regarding `CC(C)NC(=O)N1CC(=O)N(c2cc(Cl)cc(Cl)c2)C1=O`, the Potency entry in experiment [1], in [2], in experiment [4] and in experiment [9] was “inactive” throughout. Also, the call in experiment [3] and in experiment [8] was inactive. Further, the Potency was 50.1 µM (active) and inactive in experiment [5]; 19.3 µM (active) and inactive in experiment [7].

Consider `CCCN(CCC)N=O`, for which the Potency entry in experiment [1], in [2], in [4], in [9], in experiment [5] and in experiment [7] was “inactive” throughout. In addition, the call in [3] and in [8] was inactive.

As for `O=[N+]([O-])c1ccc(Oc2ccc(Cl)cc2Cl)cc1`, the Potency entry in experiment [2], in experiment [10], in experiment [4], in [9], in experiment [5] and in experiment [7] was “inactive” in each case. The compound was called inactive in experiment [3] and in [8].

Regarding `CC(=O)C=C(C)C`, the Potency result in experiment [1], in experiment [2], in [4], in [9], in [5] and in [7] was “inactive” throughout. Also, the outcome in experiment [3] and in experiment [8] was inactive.

As for `CC1OC(C)OC(C)O1` (stereo not drawn), the Potency result in [1], in experiment [2], in [4], in experiment [5] and in experiment [7] was “inactive” throughout. The call in experiment [3] and in [6] was inactive.

With `C=CC(N)=O`, the Potency entry in [1], in experiment [2], in experiment [4], in experiment [9], in experiment [5] and in experiment [7] was “inactive” throughout. For the same compound, the call in [3] and in experiment [8] was inactive.

`C=CCO`: the Potency result in experiment [1], in experiment [2], in experiment [4], in experiment [5] and in experiment [7] was “inactive” in each case. The call in [3] and in experiment [8] was inactive. Also, the Potency entry in [9] was “inactive and 8.71 µM (active)”.
